# Bioassay records deposited in PubChem by National Center for Advancing Translational Sciences (NCATS).
# GLS inh = glutaminase GLS (human) inhibition | O94925 | GLS enzymatic activity, qHTS titration | Potency, µM (series often up to 45.5 µM), without a hit: top-dose activity change, negative = inhibition, hits mostly inhibitors | 0.21% of 410,000 active | AID 624170; also: % is scaled to controls: 0 for no effect and ±100 for the full control effect
# Target sequence (O94925 whole entry, looked up): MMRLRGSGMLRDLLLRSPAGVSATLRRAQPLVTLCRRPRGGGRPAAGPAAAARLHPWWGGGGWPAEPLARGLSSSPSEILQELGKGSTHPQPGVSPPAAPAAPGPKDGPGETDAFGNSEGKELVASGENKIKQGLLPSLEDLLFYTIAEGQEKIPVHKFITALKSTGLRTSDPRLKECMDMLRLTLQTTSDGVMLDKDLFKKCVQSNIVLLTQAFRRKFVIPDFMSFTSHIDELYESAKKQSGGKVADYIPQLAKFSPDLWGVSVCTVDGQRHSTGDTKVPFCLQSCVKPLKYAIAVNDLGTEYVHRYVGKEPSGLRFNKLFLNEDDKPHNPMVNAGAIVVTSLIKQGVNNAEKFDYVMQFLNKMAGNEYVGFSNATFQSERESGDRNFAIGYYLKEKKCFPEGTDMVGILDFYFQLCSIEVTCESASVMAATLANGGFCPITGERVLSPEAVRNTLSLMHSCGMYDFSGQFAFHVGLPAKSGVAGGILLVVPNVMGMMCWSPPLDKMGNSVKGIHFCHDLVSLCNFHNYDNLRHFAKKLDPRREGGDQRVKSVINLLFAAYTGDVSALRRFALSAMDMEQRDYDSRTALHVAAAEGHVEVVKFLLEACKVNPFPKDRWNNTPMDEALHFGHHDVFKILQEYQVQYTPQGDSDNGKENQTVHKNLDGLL
#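 Assay buffer: 45 mM KH2PO4 pH 8.2, 0.02% Tween-20. hKGA acts on L-glutamine (1 mM solution added); product glutamate is reported by an oxidase/peroxidase Amplex Red coupling, with fluorescence taken at baseline and 30 min.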
# HP1b chromo inh = inhibitors of HP1-beta chromodomain binding to methylated histone tails. 0.56% of 390,000 active. P83916. Potency, µM (titrated, usually from 114 µM), inactives show at the top dose activity change, negative = inhibition, hits mostly inhibitors. AID 540317. AlphaScreen HP1-beta / biotin-H3K9me3 peptide binding; also: nearly all actives have a fitted effect of over 70% in size
#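 Compound inhibition of the preformed complex between 50 nM HP1-beta and 50 nM biotinylated H3K9me3 peptide was read by AlphaScreen. Buffer was PBS pH 7.4 with 0.01% Tween-20. Incubations ran 30 min at room temperature, with 10 ug/mL donor/acceptor beads.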
# G9a block = G9a (human) methyltransferase inhibition | G9a H3K9 monomethylation, AlphaScreen, 2 h | Potency, µM (doses to about 102 µM), for the others: top-dose activity, negative = inhibition, hits mostly inhibitors | 8.8% of 350,000 active | AID 504332; also: % is scaled to controls: 0 for no effect and ±100 for the full control effect; nearly all actives have a fitted effect of over 75% in size
#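 Methyltransferase reactions run at room temperature for 2 h (20 nM enzyme, 500 nM biotin-H3K9 peptide, 20 uM SAM) after a 15 min compound preincubation; product detected by AlphaScreen beads and anti-H3K9me1 antibody.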
# BAZ2B block = BAZ2B (human) inhibition. Q9UIF8. AlphaScreen BAZ2B-H3K14Ac peptide displacement. Potency, µM (top dose mostly 114 µM), for inactives: at the highest dose activity change, negative = inhibition, hits mostly inhibitors. 4.4% of 360,000 active. AID 504333; also: % is scaled to controls: 0 for no effect and ±100 for the full control effect; nearly all actives have a fitted effect of over 60% in size
#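 Multi-concentration screen (max 110 uM) measuring displacement of acetylated histone H3 peptide from BAZ2B by AlphaScreen, using 50 nM protein, 50 nM peptide and 10 ug/mL streptavidin donor plus Ni-chelate acceptor beads.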
# JMJD2A Tudor = inhibitors of human JMJD2A Tudor domain; O75164; AlphaScreen JMJD2A-Tudor / H3K4me3 peptide binding; Potency, µM (top dose mostly 114 µM), for inactives: top-dose activity change, negative = inhibition, usual class: inhibitors; 4.4% of 390,000 active; also: % is scaled to controls: 0 for no effect and ±100 for the full control effect; nearly all actives have a fitted effect of over 50% in size
# * marks the source's active call; other numbers are inactive results; ? = inconclusive; nt = no result given; [ ] = another dose, or the depositor's remark. Shown are actives, neighbours in structure and some others; about 10% of the full set was active somewhere. Calls follow the shape of the dose curve; as a rule, active = well fitted curve in the direction sought with a large enough effect; inconclusive = small, poorly fitted or top-dose-only effect, or another doubt; inactive = no such curve, though single readings can be large; an effect the other way counts as inactive or inconclusive. Potency is read from the fitted curve at half-maximal effect.
SMILES,GLS inh,HP1b chromo inh,G9a block,BAZ2B block,JMJD2A Tudor
CCCCc1ccc(Nc2nc(CCC)cc(=O)[nH]2)cc1,10%,16%,2%[59 µM],11%,-18%
CCCCn1c(SCC(=O)NC2CCS(=O)(=O)C2)nnc1-c1ccc(OC)cc1 (centres undefined),10%,31%,?,0%,-4%
NS(=O)(=O)c1ccc(Nc2nc(-c3cccnc3)cs2)cc1,-5%,42%,-1%,-12%,-5%
CC(C)(C)NC(=O)CSc1nc(-c2ccccc2)c(-c2ccccc2)[nH]1,-6%,32%,16%[12.7 µM],4%,-19%
Cc1nnc(NC(=O)c2ccc(S(=O)(=O)N3CCc4ccccc4C3)cc2)o1,4%,39%,-25%,79µM*,-30%
COc1ccc(Nc2nc(-c3cc4cccc(OC)c4oc3=O)cs2)cc1,7%,2%,45µM*,?,-31%
Cc1c(Cl)cccc1NC(=O)CNc1cccc(C(F)(F)F)c1,-5%,33%,71µM*,7%,-17%
Cc1nnc(SCC(=O)N(C)CC(=O)Nc2ccccc2Cl)s1,3%,20%,50µM*,9%,-3%
CS(=O)(=O)c1ccc(C(=O)Nc2ccc(N3CCOCC3)cc2)c(Cl)c1,29%,60%,-7%,-13%,-13%
COc1ccc(NC(=S)NNC(=O)c2ccc(S(=O)(=O)N3CCOCC3)cc2)cc1,29%,-5%,40µM*,-23%,-23%
CC(C)C(C)NC(=O)COC(=O)c1cc(S(=O)(=O)N(C)C)ccc1N1CCCC1 (centres undefined),nt,nt,-1%,-12%,nt
CCc1nn2c(=O)c(S(=O)(=O)Nc3ccc(C)cc3C)c(C)nc2s1,8%,5%,?,-1%,-18%
CCOc1ccc(OCC(=O)Nc2cc3c(cc2C(=O)O)OCCCO3)cc1,3%,36%,14µM*,2%,-17%
CCCn1c(SCC(=O)Nc2nonc2C)nnc1-c1ccoc1C,-9%,-5%,8%[12.7 µM],-28%,?
O=C(CCCn1c(=S)[nH]c2ccccc2c1=O)N1CCOCC1,8%,1%,-3%[59 µM],?,22µM*
CN1CCN(CC#CCC(O)(c2ccccc2)C2CCCC2)CC1 (centres undefined),11%,7%,8.9µM*,?,-25%
N#C/C(=C(\O)c1cc(Cl)sc1Cl)c1nc2ccccc2[nH]1,15%,18%[57 µM],29%,71µM*,-32%
CC1CC(C)CN(C(=O)COC(=O)c2cc([N+](=O)[O-])ccc2N2CCOCC2)C1 (centres undefined),37%,-1%,79µM*,-11%,-25%
COc1ccc(N2CCN(C(=O)c3ccc4c(c3)CCN4S(=O)(=O)c3ccccc3)CC2)cc1,24%,32%,28µM*,20µM*,?
CC[C@]1(C(=O)OC)[C@H]2C(=O)N(C)C(=O)[C@H]2[C@H]2CN=C(SCc3ccc(C#N)cc3)N21,2%,30%,nt,nt,?
Cc1ccccc1NC(=O)NCC1CCN(C(=O)OC(C)(C)C)CC1,-9%,28%,44%,3%,0%
Cc1ccc(C2C(C(=O)c3cc4ccccc4o3)=C(O)C(=O)N2CCN2CCOCC2)o1 (centres undefined),-23%,10%,?,?,89µM*
Fc1cccc(Cl)c1-c1nnc2ccc3ccccc3n12,-11%,-16%,32µM*,nt,-34%
CC1CC(=O)Nc2ccccc2N1C(=O)Cn1cnc2ccc(Br)cc2c1=O (centres undefined),3%,8%,-13%,9%,-22%
CCOC(=O)C1CCCN(Cc2nc(N)nc(Nc3ccc(Cl)cc3)n2)C1 (centres undefined),-15%,32%,?,50µM*,18%[11.4 µM]
SMILES,GLS inh,HP1b chromo inh,G9a block,BAZ2B block,JMJD2A Tudor
Nc1nn(-c2ccccc2)c(N)c1N=Nc1ccc2c(c1)OCO2,-12%,18µM*,?,32µM*,50µM*
Cc1c(C(=O)N2CCCC2)oc2c1-c1nn(CC(=O)NCCCN3CCCCC3C)cc1CC2 (centres undefined),-4%,31%,-15%[59 µM],-26%,-8%
O=[N+]([O-])c1cncc([N+](=O)[O-])c1Nc1cccc(O)c1,17%,6%,nt,-10%,-23%
Nc1nc(CN2CCN(c3ccccn3)CC2)nc(Nc2ccc(F)cc2)n1,-5%,22%,?,50µM*,50µM*
Cn1c(=O)c2[nH]c(SCCN3CCOCC3)nc2n(C)c1=S,6%,5%[57 µM],nt,nt,16µM*
Nc1ccc(C(CC(=O)O)n2cccc2)cc1 (centres undefined),2%,?,?,79µM*,?
O=C(Cc1ccc(F)cc1)NCCc1csc2nc(-c3ccc(Cl)cc3)nn12,0%,24%[57 µM],3%[59 µM],5%,-8%
COc1ccc(/C=N/Nc2cc(C)nc(N)n2)cc1,6%,35%,-31%[2.33 µM],0%,-10%
Oc1c(Cl)cc(Cl)c2cccnc12,0%,-5%,40µM*,nt,28µM*
CCOc1cc(CNc2ccc(O)cc2)cc(Br)c1OCc1ccccc1F,9%,18µM*,11µM*,-32%,50µM*
COC(=O)c1c(N)n(-c2ccc(NC(C)=O)cc2)c2nc3ccccc3nc12,-8%,35%,?,-39%,-13%
CN(C)c1ccc(C(c2nnnn2C(C)(C)C)N2CCN(C(=O)c3ccco3)CC2)cc1 (centres undefined),26%,-16%,10µM*,-30%,-28%
COc1ccc(S(=O)(=O)Nc2cccc3c2O[C@H](CN(C)S(=O)(=O)c2ccccc2)[C@@H](C)CN([C@H](C)CO)C3=O)cc1,-1%,22%,nt,nt,-19%
COC(=O)c1[nH]c(C)c(/C(O)=C2\C(=O)C(=O)N(CCCN3CCOCC3)C2c2ccccn2)c1C (centres undefined),-2%,36%,?,50µM*,?
c1ccc2c(NC3CCNCC3)nc(-c3ccoc3)nc2c1,nt,nt,15%[0.501 µM],nt,nt
CCC(CO)Oc1cc(NCc2ccccc2O)c2ncn(C(C)C)c2c1 (centres undefined),33%,-17%,nt,nt,?
CC(C)n1nnnc1C1c2ccccc2C(=O)N1CCCN1CCOCC1 (centres undefined),4%,nt,nt,nt,nt
C[C@H](CO)N1C[C@H](C)[C@@H](CN(C)Cc2ccc(-c3ccccc3)cc2)Oc2c(NS(=O)(=O)c3ccc(F)cc3)cccc2C1=O,0%,3%,nt,nt,?
O=C1/C(=C/c2cccs2)SC(=S)N1N1CCOCC1,-6%,35µM*,?,?,?
O=C(Nc1nnc(C2=COCCO2)o1)c1ccc([N+](=O)[O-])cc1,2%,41%,?,35µM*,50µM*
OC(CC#CCN1CCCCC1)(c1ccccc1)c1ccccc1,-4%,30%,-10%,-1%,-15%
CC(C)CNC(=O)CSc1nc2scc(-c3ccccc3)c2c(=O)[nH]1,-2%,18%,11µM*,-24%,-17%
CCOC(=O)CSC1=C(C#N)C(=O)NC(c2ccc(OC)cc2)S1 (centres undefined),6%,9%,?,50µM*,25µM*
NC(=O)C1CCN(c2c([N+](=O)[O-])cc(C(F)(F)F)cc2[N+](=O)[O-])CC1,3%,17%,nt,-7%,-9%
O=C(COc1ccc(Cl)cc1)NCCCNC(=O)c1cnccn1,0%,27%[57 µM],-9%,-8%,-8%
